HP1b chromo inh – HTS for Inhibitors of HP1-beta Chromodomain Interactions with Methylated Histone Tails. AlphaScreen HP1-beta / biotin-H3K9me3 peptide binding. Potency, µM (doses to about 114 µM), for the others: at the top dose activity change, negative = inhibition, actives largely listed as inhibitors. 390,000 tested, 0.56% active; note: nearly all actives have a fitted effect of over 70% in size
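HP1-beta protein (50 nM final) preincubated 30 min at room temperature with biotinylated H3(1-18)K9me3 peptide (50 nM) in PBS pH 7.4, 0.01% Tween-20, then compound added for 30 min. AlphaScreen streptavidin donor/nickel chelate acceptor beads (10 ug/mL final), 30 min dark, luminescence read.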
L3MBTL1 block – qHTS Assay for the Inhibitors of L3MBTL1 | Lethal(3)malignant brain tumor-like protein 1 (Homo sapiens), Q9Y468 | AlphaScreen L3MBTL1–H3K9me1 peptide binding | Potency, µM (series often up to 57.1 µM), inactives show at the highest dose activity, negative = inhibition, most hits filed as inhibitors | 230,000 tested, 0.66% active | AID 485360, 2010; note: % is set by controls: 0 for no effect and ±100 for the full control effect; nearly all actives have a fitted effect of over 60% in size
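L3MBTL1 50 nM + b-AHA-H3(1-15)K9me1 75 nM, 30 min RT; compound added, 30 min RT; streptavidin donor/Ni-chelate acceptor beads 10 ug/mL each final, 30 min RT dark; AlphaScreen read.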
G9a inh – qHTS Assay for Inhibitors of Histone Lysine Methyltransferase G9a; G9a H3K9 monomethylation, AlphaScreen, 2 h; Potency, µM (top dose mostly 102 µM), for inactives: at the top dose activity, negative = inhibition, most hits filed as inhibitors; 350,000 tested, 8.8% active; AID 504332, 2011; note: % is set by controls: 0 for no effect and ±100 for the full control effect; nearly all actives have a fitted effect of over 75% in size
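Methyltransferase reactions run at room temperature for 2 h (20 nM enzyme, 500 nM biotin-H3K9 peptide, 20 uM SAM) after a 15 min compound preincubation; product detected by AlphaScreen beads and anti-H3K9me1 antibody.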
BAZ2B block – qHTS Assay for Inhibitors of BAZ2B; AlphaScreen BAZ2B-H3K14Ac peptide displacement; Potency, µM (titrated, usually from 114 µM), for the others: at the top dose activity change, negative = inhibition, usual class: inhibitors; 360,000 tested, 4.4% active; note: % is set by controls: 0 for no effect and ±100 for the full control effect; nearly all actives have a fitted effect of over 60% in size
Target sequence (Q9UIF8 whole entry, looked up): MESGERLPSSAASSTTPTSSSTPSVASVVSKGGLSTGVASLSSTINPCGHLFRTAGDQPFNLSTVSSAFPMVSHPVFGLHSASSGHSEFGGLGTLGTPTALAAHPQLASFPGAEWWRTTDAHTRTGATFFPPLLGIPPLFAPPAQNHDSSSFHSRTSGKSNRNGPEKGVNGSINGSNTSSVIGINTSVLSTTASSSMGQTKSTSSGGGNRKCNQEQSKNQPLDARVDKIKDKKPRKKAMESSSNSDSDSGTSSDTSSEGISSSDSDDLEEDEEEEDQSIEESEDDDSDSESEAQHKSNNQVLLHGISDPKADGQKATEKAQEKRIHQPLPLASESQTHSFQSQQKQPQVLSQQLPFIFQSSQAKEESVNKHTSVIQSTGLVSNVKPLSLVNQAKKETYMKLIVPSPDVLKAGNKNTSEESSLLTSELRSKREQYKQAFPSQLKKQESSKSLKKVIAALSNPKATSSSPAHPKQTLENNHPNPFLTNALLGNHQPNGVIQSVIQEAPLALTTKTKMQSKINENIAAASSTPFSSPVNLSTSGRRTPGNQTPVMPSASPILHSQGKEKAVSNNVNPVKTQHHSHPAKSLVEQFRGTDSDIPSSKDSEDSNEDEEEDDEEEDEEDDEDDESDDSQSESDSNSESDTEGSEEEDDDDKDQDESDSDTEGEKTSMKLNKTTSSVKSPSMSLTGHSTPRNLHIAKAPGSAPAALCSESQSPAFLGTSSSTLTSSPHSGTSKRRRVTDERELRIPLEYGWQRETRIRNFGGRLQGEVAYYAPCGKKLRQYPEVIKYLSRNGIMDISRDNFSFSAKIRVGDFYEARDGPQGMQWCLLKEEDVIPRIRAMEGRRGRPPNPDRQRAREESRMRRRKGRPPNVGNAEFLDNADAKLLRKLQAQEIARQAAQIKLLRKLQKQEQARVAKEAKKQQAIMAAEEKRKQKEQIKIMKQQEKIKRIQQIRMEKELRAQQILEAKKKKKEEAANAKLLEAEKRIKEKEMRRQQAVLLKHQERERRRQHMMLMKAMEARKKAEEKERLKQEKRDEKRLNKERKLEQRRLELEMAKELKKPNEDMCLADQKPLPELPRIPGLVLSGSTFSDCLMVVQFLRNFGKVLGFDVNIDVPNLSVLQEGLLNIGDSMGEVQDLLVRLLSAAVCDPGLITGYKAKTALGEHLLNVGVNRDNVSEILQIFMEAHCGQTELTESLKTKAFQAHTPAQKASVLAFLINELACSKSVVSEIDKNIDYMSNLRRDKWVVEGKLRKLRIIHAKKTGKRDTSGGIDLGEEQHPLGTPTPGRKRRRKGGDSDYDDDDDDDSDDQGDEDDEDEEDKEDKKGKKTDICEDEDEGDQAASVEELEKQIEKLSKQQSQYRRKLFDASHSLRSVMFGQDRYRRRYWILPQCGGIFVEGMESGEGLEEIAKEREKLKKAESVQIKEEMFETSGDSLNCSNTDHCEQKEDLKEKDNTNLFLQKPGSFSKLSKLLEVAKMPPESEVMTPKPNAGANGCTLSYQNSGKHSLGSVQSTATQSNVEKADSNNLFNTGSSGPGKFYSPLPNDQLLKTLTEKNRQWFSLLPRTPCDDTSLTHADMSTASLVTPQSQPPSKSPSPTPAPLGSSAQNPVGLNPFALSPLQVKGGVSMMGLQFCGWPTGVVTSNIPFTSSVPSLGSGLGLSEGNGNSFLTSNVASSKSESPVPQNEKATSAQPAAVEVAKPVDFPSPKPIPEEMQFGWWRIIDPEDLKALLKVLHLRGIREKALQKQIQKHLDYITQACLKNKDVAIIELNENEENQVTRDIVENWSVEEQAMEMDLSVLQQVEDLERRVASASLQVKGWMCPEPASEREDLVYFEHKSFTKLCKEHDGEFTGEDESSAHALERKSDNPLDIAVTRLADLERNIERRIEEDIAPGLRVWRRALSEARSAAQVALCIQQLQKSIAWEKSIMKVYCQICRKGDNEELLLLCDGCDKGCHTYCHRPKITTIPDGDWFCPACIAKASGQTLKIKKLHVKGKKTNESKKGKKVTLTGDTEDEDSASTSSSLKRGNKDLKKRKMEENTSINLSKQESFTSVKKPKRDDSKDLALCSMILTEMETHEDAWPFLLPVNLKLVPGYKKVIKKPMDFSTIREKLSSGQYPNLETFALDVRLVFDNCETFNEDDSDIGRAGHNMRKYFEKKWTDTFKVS
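BAZ2B 50 nM plus b-H3(5-23)K14Ac 50 nM, PBS pH 7.4/0.01% Tween-20, 30 min RT; compound added (max 110 uM), 30 min RT; streptavidin donor/Ni-chelate acceptor beads 10 ug/mL final, 20 min dark; AlphaScreen read.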
JMJD2A Tudor – qHTS Assay for Inhibitors of JMJD2A-Tudor Domain. Lysine-specific demethylase 4A (Homo sapiens), O75164. Potency, µM (titrated, usually from 114 µM), for the others: top-dose activity change, negative = inhibition, hits mostly inhibitors. 390,000 tested, 4.4% active. AlphaScreen JMJD2A-Tudor / H3K4me3 peptide binding; note: % is set by controls: 0 for no effect and ±100 for the full control effect; nearly all actives have a fitted effect of over 50% in size
* hit, by the source's call; u = inconclusive; x = no result shown; ! = repeats disagree; [ ] = remark or other dose. The list is not random: actives were taken first. Their share in the collection is about 11%. Calls come from the whole dose curve; as a rule, active = well fitted inhibition curve with a large enough effect; inconclusive = small, poorly fitted or top-dose-only effect; inactive = no such curve, though single readings can be large or run the other way. Potency is the fitted concentration of half-maximal effect.

SMILES | HP1b chromo inh | L3MBTL1 block | G9a inh | BAZ2B block | JMJD2A Tudor
CCOc1ccc(-n2nc3ccc(NC(=O)c4ccc(-c5cccc(Cl)c5)o4)cc3n2)cc1 | 14% | x | -73%[59 µM] | -26% | -6%
COc1ccc(CN2CCN(c3ncccn3)CC2)c(OC)c1 | u | -11% | u | -5% | u
CCOc1ccc(NC(=O)C(C)n2c(=O)cc(C)c3c(C)nn(-c4ccccc4)c32)cc1 (centres undefined) | u | x | 11%[59 µM] | -2% | -22%
CC(=O)c1c(C)oc2c1cc(O)c1ccccc12 | 22% | x | 11% | -9% | -9%
CCc1ccc(NC(=O)Cn2c(-c3cncs3)nc3ccccc32)cc1 | 19% | x | -4%[59 µM] | u | u
O=C(O)c1cc2c(cc1NC(=O)c1ccccc1C(F)(F)F)OCCCO2 | 25% | x | 1% | -26% | -7%
Cc1ccc(-n2nc(C)c3c2OC(N)=C(C#N)C3c2ccc(C)o2)cc1 (centres undefined) | -26% | u | 8.9µM* | 10µM* | 11µM*
COc1ccc(OCCCC(=O)Nc2ccc(N3CCOCC3)cc2)cc1 | 10% | -18% | u | -29% | -20%
COc1ccc(NC(=O)c2ccc3nc[nH]c3c2)c(OC)c1 | 24% | -19% | 19% | u | -15%
Cc1nc(N2CCOCC2)c(C#N)c(C)c1Br | 36% | x | 48%[12.7 µM] | -3% | 8%
Cc1ccc(S(=O)(=O)CCC(=O)Nc2sccc2C(N)=O)cc1 | 14%[57 µM] | u | x | x | -28%
N=C(N)N1CCc2ccccc21 | 28% | 3% | -9% | -4% | 1%
CCn1c(COc2ccc(=O)n(-c3ccccc3)n2)n[nH]c1=S | 40% | 2% | 25µM* | -2% | 20µM*
CCCCCCCCC(=O)N/N=C(\C)c1cccnc1 | 63% | 12% | 10µM* | -30% | 89µM*
CCS(=O)(=O)Nc1c(C(=O)O)[nH]c2ccccc12 | -6% | -3% | 50µM* | -31% | 89µM*
O=C(Nc1nnc(-c2ccncc2)s1)C1CCCO1 (centres undefined) | -9% | -1% | u | -29% | 100µM*
CN(C)c1ccc(C2CC(c3c(O)n(C4CCCCC4)c(=O)[nH]c3=O)=Nc3ccccc3S2)cc1 (centres undefined) | 13% | x | -9%[59 µM] | 3% | -10%
S=C(Nc1ccc(Cl)cc1)c1nc2ccccc2s1 | u | -22% | u | u | u
COC(=O)c1ccccc1NC(=O)CNCCc1ccc(OC)c(OC)c1 | -34% | x | 7.9µM* | 20µM* | 25µM*
CNC(=O)c1ccc(NC(=O)CN2c3cccc4cccc(c34)S2(=O)=O)cc1 | -3% | 3% | 45µM* | 0% | -16%
O=C(NC(=S)N1CCN(Cc2ccc3c(c2)OCO3)CC1)c1cccc(Br)c1 | -10% | u | 9%[59 µM] | 25µM* | u
COc1ccc(-c2cc(C(=O)Nc3ccc(S(=O)(=O)Nc4onc(C)c4C)cc3)c3ccccc3n2)cc1 | -12%[57 µM] | -24% | 50µM* | u | u
O=C(NCc1ccc(Cl)cc1)c1ccc2c(c1)NC(=O)C(CS(=O)(=O)Cc1ccccc1Cl)N2 (centres undefined) | 6% | x | u | -15% | 10%
COC(=O)[C@@H](Cc1c[nH]c2ccccc12)NC(=O)CCC(=O)c1ccc(F)cc1 | 8% | x | 31% | -13% | -21%
Cc1cc(C)c(S(=O)(=O)NCC(c2ccc(N(C)C)cc2)N2CCc3ccccc32)c(C)c1 (centres undefined) | u | x | 11µM* | 3.2µM* | 13µM*
SMILES | HP1b chromo inh | L3MBTL1 block | G9a inh | BAZ2B block | JMJD2A Tudor
COc1ccccc1C(=O)NN(C)C1=NS(=O)(=O)c2ccccc21 | 26% | x | 14% | 13% | 5%
O=C(Nc1cccc(Cl)c1)C1CCCN(C2=NS(=O)(=O)c3ccccc32)C1 (centres undefined) | 13% | 1% | u | -6% | -18%
COc1cc(/C=C2\C(=N)N3N=C(S(C)(=O)=O)SC3=NC2=O)ccc1OC(=O)c1cccs1 | 31% | x | -25% | 56µM* | -4%
CC(C)(C)C(=O)CN1CCN(C2c3ccccc3-c3ccccc32)CC1 | 23% | x | 50µM* | -5% | -7%
CC(C)(O)C(=O)NNC(=S)Nc1ccc(F)c(Cl)c1 | 6% | 0% | 45µM* | -1% | -15%
CN(C)c1ccc(NC(=O)CSc2nnc(-c3cccs3)n2Cc2ccco2)cc1 | u | x | 10µM* | 45µM* | 40µM*
NC(=O)c1sc2nc3c(c(-c4ccc(Cl)cc4)c2c1N)CCCC3 | 41% | x | 11µM* | -4% | 6%
COC(=O)c1ccc(COc2ccc(/C=N/NC(N)=S)cc2)o1 | 23% | -8% | 50µM* | -28% | -10%
O=[N+]([O-])c1ccc(CSc2nnc(SCc3ccc(Cl)cc3)s2)cc1 | 7% | -8% | 35µM* | 8% | -28%
O=C(CCc1nc2ccccc2c(=O)[nH]1)Nc1nc(-c2cccs2)cs1 | -14% | -1% | 45µM* | 2% | -19%
COc1cccc(-c2nc(SCC(=O)NC3CCCC3)c(-c3ccc(F)cc3)[nH]2)c1 | -17% | x | -7%[59 µM] | -23% | -26%
CCOc1ccc(N(C(=O)c2ccc(Cl)cc2)S(=O)(=O)c2ccc3c(c2)n(C)c(=O)n3C)cc1 | 22% | x | -11%[59 µM] | -20% | -29%
O=C(Nc1cccc(F)c1)N1CCCC2(CCN(C(=O)c3cccc(F)c3)CC2)C1 | x | x | 2%[12.7 µM] | x | x
Cc1cc(C)n(-c2nc(Nc3ccccc3)nc(-n3nc(C)cc3C)n2)n1 | 25% | -5% | u | 79µM* | u
C=CCN1C(=O)S/C(=C/c2ccsc2)C1=O | 60% | 8% | 2%[59 µM] | 34% | 24%
O=c1c(CCc2ccccc2)nc2cnc(N3CCNCC3)nc2n1-c1ccccc1 | x | x | -3%[0.501 µM] | x | x
CC1=C(c2ccc(C)cc2)S(=O)(=O)NC1=NCCCN1CCN(c2ccc(F)cc2)CC1 | 50% | x | u | -15% | -8%
c1ccc(CSc2nnc(C3CCNCC3)o2)cc1 | 61% | x | -5%[59 µM] | -16% | 2%
CCN1/C(=C2\C(=O)N(C)C(=S)N2c2ccccc2)C=Cc2ccccc21 | u | x | -140%[59 µM] | 40µM* | -29%
COC(=O)CCc1c(C)[nH]c(C(=O)OCc2ccccc2)c1C | -38% | -11% | u | 50µM* | u
COc1ccc(C(=O)CN2CCN(c3cc(C)nc4ccccc34)CC2)cc1 | 37% | -10% | 13µM* | -12% | -17%
